Data as given in PubChem BioAssay.
Values joined by “and” are separate entries in the source; they are usually repeats but may differ in a detail not shown here. Equal values may be shown once.

Tests used:
[1] = test system: Botulinum neurotoxin type F light chain protease (Clostridium botulinum); assay: Botulinum neurotoxin type F light chain protease inhibition, multiplex microsphere flow cytometry, validation set (AID 588459); conditions: multiplex microsphere protease substrate cleavage assay, at 10 µM, stronger effect = higher value
[2] = biological target: Botulinum neurotoxin type A (Clostridium botulinum) (UniProt P0DPI0); assay: BoNT/A light chain protease inhibitors, biochemical, multiplex microsphere flow cytometry, validation set (AID 588460); conditions: at 10 µM, stronger effect = higher value
Sequence of Botulinum neurotoxin type A (Clostridium botulinum) (P0DPI0 whole entry, looked up): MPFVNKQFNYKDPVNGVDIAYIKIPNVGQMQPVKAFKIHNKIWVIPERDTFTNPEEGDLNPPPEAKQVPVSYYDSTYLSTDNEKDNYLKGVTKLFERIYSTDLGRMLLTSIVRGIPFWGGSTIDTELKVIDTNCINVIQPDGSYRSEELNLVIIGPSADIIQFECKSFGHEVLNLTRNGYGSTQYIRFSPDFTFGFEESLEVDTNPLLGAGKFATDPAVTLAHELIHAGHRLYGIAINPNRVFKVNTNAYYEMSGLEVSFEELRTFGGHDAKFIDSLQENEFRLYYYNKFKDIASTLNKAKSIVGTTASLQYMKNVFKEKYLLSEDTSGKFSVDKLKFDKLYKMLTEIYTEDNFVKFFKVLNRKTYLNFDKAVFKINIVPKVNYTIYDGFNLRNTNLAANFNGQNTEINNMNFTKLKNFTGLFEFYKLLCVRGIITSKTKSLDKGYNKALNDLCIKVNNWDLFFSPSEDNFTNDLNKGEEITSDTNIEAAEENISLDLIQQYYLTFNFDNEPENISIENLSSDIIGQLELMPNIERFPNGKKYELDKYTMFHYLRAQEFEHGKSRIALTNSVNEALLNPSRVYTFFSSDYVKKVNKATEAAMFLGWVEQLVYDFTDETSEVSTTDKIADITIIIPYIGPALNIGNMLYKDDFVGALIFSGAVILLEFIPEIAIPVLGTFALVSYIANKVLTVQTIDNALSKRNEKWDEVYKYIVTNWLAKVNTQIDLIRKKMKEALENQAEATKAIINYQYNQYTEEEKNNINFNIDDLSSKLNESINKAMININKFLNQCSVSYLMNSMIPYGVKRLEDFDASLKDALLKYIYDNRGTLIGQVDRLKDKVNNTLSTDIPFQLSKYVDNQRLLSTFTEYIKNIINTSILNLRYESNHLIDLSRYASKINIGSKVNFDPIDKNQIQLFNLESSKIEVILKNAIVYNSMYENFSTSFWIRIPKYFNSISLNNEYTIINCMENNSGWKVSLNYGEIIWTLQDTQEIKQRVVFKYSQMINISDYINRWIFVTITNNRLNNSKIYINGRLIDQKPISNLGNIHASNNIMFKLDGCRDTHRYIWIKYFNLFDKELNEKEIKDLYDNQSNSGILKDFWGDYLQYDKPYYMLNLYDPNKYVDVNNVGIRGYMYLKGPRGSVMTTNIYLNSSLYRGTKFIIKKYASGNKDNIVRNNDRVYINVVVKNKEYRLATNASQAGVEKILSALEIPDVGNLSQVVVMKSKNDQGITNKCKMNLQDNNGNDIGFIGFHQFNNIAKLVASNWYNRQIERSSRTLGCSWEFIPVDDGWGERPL

[3] = biological target: Lethal factor (Bacillus anthracis) (UniProt P15917); assay: Lethal factor protease inhibitors, Bacillus anthracis, multiplex microsphere cleavage assay, validation set (AID 588461); conditions: flow cytometry, at 10 µM, stronger effect = higher value
Sequence of Lethal factor (Bacillus anthracis) (P15917 whole entry, looked up): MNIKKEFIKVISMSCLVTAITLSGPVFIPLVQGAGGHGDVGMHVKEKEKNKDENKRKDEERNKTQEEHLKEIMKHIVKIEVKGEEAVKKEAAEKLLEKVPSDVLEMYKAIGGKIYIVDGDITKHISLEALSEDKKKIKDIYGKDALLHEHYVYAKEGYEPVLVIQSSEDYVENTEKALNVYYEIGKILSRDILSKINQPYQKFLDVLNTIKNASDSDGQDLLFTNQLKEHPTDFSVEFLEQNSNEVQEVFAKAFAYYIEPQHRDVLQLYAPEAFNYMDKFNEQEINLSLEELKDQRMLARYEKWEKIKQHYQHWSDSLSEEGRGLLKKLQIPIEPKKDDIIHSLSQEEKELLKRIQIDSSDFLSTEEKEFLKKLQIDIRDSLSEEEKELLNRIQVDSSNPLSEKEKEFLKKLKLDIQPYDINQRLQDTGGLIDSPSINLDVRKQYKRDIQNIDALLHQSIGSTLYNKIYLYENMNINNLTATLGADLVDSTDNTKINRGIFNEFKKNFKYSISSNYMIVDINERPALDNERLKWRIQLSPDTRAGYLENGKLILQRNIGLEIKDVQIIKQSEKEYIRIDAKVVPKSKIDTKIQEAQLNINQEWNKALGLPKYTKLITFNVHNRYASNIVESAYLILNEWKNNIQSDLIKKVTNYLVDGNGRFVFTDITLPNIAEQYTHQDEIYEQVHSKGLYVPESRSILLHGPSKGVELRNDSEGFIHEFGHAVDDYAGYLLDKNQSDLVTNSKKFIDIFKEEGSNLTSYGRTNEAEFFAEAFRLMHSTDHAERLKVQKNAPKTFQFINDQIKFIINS

Measured: inhibition

CC(C)c1ccc(NC(=O)CNS(=O)(=O)c2ccc(F)cc2)cc1
inactive: [1] 1.6% | [2] -0.9% | [3] 2.8%

O=C1NC(=O)C(c2ccccc2)(c2ccccc2)N1
inactive: [1] 1.3% and 5.2% | [2] -1% and -1.4% | [3] 0.3% and -2.4%

O=C1OC(c2ccc(O)cc2)(c2ccc(O)cc2)c2ccccc21
inactive: [1] -0.3% | [2] -0.8% | [3] -3.6%

NS(=O)(=O)c1cc2c(cc1C(F)(F)F)NC(Cc1ccccc1)NS2(=O)=O (stereo unspecified)
inactive: [1] 2.4% | [2] 1.4% | [3] 3.5%

COc1ccc2c(c1)[N+](C)(C)C(C)(C)C=C2C
inactive: [1] -0.4% | [2] 0.1% | [3] 1.6%

CCN1CCn2c3c(c4cc(Cl)ccc42)CCCC31 (stereo unspecified)
inactive: [1] 0.6% | [2] 1.4% | [3] -8.7%

Cc1nnc(SCC(=O)N2CCCC(C(=O)c3ccc(Cl)cc3)C2)o1 (stereo unspecified)
inactive: [1] 2.8% | [2] 0.9% | [3] -6.4%

CCCCOn1c(C)c(C(C)=O)c2c3no[n+]([O-])c3ccc21
inactive: [1] 1.9% | [2] 0.2% | [3] -1.9%

O=c1[nH]c(=O)n(C2CCCO2)cc1F (stereo unspecified)
inactive: [1] -5.7% | [2] -0.7% | [3] 1.8%

Cc1ccc(C2CC(=O)C(C=NCCN3CCN(C(=S)Nc4ccccc4)CC3)=C(O)C2)cc1 (stereo unspecified)
inactive: [1] -0.8% | [2] 0.1% | [3] 5.4%

COc1ccc2[nH]c3c(c2c1)CCNC3C1CC=C(C)CC1 (stereo unspecified)
inactive: [1] -1.7% | [2] 0.2% | [3] 3.8%

CC(=O)O[C@H]1CSC[C@H]1NC(=O)c1ccccc1
inactive: [1] -2.6% | [2] -1.2% | [3] -4.4%

NCCc1ccc(O)c(O)c1
inactive: [1] -6.2% | [2] -3.5% | [3] -8.7%

O=C(CC1(O)C(=O)Nc2ccccc21)c1ccccc1O (stereo unspecified)
inactive: [1] 0.6% | [2] -0.8% | [3] -1.4%

Nc1c(C(=O)c2ccccc2)oc2ccccc12
inactive: [1] 1.8% | [2] 1% | [3] -7.3%

COC(=O)c1cc(C(=O)NCCC(C)C)cc([N+](=O)[O-])c1
inactive: [1] -5.3% | [2] -2.3% | [3] 2.1%

COc1cc2c(cc1OC)C(c1cc3ccccc3oc1=O)=NC(C)(C)C2
inactive: [1] 0.9% | [2] 0% | [3] 0%

COc1ccc(-n2cc(CNCc3cccnc3)c(-c3cccc(F)c3)n2)cc1
inactive: [1] -3.6% | [2] -0.7% | [3] -8.2%

Cc1ccc2[nH]c3c(=O)n(CCc4cnc[nH]4)cnc3c2c1
inactive: [1] -6.6% | [2] -0.7% | [3] -10.5%

CCN(CC)CCOC(=O)C1(C2CCCCC2)CCCCC1
inactive: [1] 1.9% | [2] 1% | [3] -2.4%

CC(C)(Oc1ccc(CCNC(=O)c2ccc(Cl)cc2)cc1)C(=O)O
inactive: [1] -1.2% | [2] 0.1% | [3] 8.7%

C[C@]12CCC(=O)C[C@@H]1CC[C@@H]1[C@@H]2CC[C@]2(C)C=CC[C@@H]12
inactive: [1] 3.9% | [2] 0.7% | [3] -1.3%

CCC(C)NCCOc1ccccc1C (stereo unspecified)
inactive: [1] 1.2% | [2] -0.1% | [3] 5.2%

CSCCC(NC(=O)/C(=C/c1ccc2c(c1)OCO2)NC(=O)c1cccc([N+](=O)[O-])c1)C(=O)O (stereo unspecified)
inactive: [1] -1.7% | [2] 0.6% | [3] -9.5%

O=C(c1cc2cc(Br)ccc2o1)N1CCCC1
inactive: [1] -9.1% | [2] -4.2% | [3] -3.2%

O=C(O)C1Cc2ccccc2CN1S(=O)(=O)c1ccccc1 (stereo unspecified)
inactive: [1] 0.8% | [2] 0.6% | [3] -3.3%

O=C1C=CC(=O)C(C2=C3C(=O)N(CCc4ccccc4)CC(=O)N3CCC2)=C1
inactive: [1] 1.8% | [2] -0.3% | [3] -4.9%

COc1ccc(CCCC(=O)O)c(C)c1
inactive: [1] -0.2% | [2] 0.1% | [3] 6.1%

CN1C2CCC1CC(OC(c1ccccc1)c1ccccc1)C2 (stereo unspecified)
inactive: [1] 2.3% | [2] 0.7% | [3] 1.9%

CCCC(=O)O[C@]1(C(=O)CO)CC[C@H]2[C@@H]3CCC4=CC(=O)CC[C@]4(C)[C@H]3[C@@H](O)C[C@@]21C
inactive: [1] 5.1% | [2] 0.1% | [3] -0.6%

Cc1ccc2c(c1)C1OCCC1C1N2C(=O)C2C(C(=O)O)C3C=CC21O3 (stereo unspecified)
inactive: [1] -1.8% | [2] -0.8% | [3] 5.5%

COC(=O)c1ccc(OCCCCN2CC(C)OC(C)C2)cc1 (stereo unspecified)
inactive: [1] -4.5% | [2] 0.2% | [3] 4%

COc1ccc(OC)c(NC2=C(Cl)C(=O)N(Cc3ccccc3)C2=O)c1
inactive: [1] 0% | [2] -2.2% | [3] -12.4%

CCCn1c(=O)c2[nH]c(C3CCCC3)nc2n(CCC)c1=O
inactive: [1] 4.7% | [2] 0.8% | [3] -1.9%

NC(=O)C1CCCNC1 (stereo unspecified)
inactive: [1] 1.6% | [2] -0.4% | [3] 5.4%

O=C(NCCc1ccccc1)C1CCN(C2CCN(Cc3ccco3)CC2)CC1
inactive: [1] -0.8% | [2] -0.7% | [3] -9.8%

CN(C)CCOC(=O)C(c1ccccc1)C1(O)CCCC1 (stereo unspecified)
inactive: [1] 2.3% | [2] -0.3% | [3] -6%

COc1ccc(CCN2CNc3c(c(=O)n(C)c(=O)n3C)C2)cc1OC
inactive: [1] 22.1% | [2] 8% | [3] 4.8%

Cc1nc2cc3ccccc3cc2c(=O)[nH]1
inactive: [1] -2% | [2] 1.5% | [3] 3.7%

CCOc1cc2c(cc1OCC)C(c1ccccc1)N(c1ccc(C(=O)O)cc1)C(=O)C2 (stereo unspecified)
inactive: [1] -1.8% | [2] -0.7% | [3] -5.2%

COC(=O)c1cc(=O)c2ccc(OC)cc2o1
inactive: [1] -4.1% | [2] -0.9% | [3] 2.2%

O=C(OCCNC(=O)c1ccc2ccccc2n1)c1ccc(F)cc1
inactive: [1] 1.8% | [2] -0.7% | [3] 4.4%

CC(C)COC(=O)C1C(=O)CC(C)(O)C(C(=O)OCC(C)C)C1c1cccnc1 (stereo unspecified)
inactive: [1] 2.5% | [2] 0.6% | [3] 3.5%

CCCC1O[C@@H]2C[C@H]3[C@@H]4CCC5=CC(=O)C=C[C@]5(C)[C@H]4[C@@H](O)C[C@]3(C)[C@]2(C(=O)CO)O1 (stereo partly specified)
inactive: [1] 6.3% | [2] 3.4% | [3] 3.4%

S=C(NCc1ccccc1)NCc1cccc(CNC(=S)NCc2ccccc2)c1
inactive: [1] -0.9% | [2] 0.7% | [3] -2.4%

COc1c2ccoc2nc2c(OC)cccc12
inactive: [1] -3.7% | [2] 0.1% | [3] 3%

CCOc1ccc(C(=O)NC(C)C2COc3ccccc3O2)cc1 (stereo unspecified)
inactive: [1] -6.8% | [2] -0.6% | [3] -4.7%

Cc1ccc(-c2nnc(-c3ccc4c(c3)OCO4)o2)cc1
inactive: [1] -1% | [2] -0.1% | [3] -8%

Cc1ccc(S(=O)(=O)NC(C(=O)Oc2ccc3c(C(F)(F)F)cc(=O)oc3c2)c2ccccc2)cc1 (stereo unspecified)
inactive: [1] 1.6% | [2] 1.4% | [3] -1.3%

CCc1ccc2oc(=O)cc(CN3CCC(C)CC3)c2c1
inactive: [1] 5.5% | [2] 0.8% | [3] 1.4%

COc1ccc2[nH]c(=O)c(CNC3CCCCC3)cc2c1
inactive: [1] -1.7% | [2] 0.9% | [3] -0.1%

CCCCCCC(=O)N(O)C1CC(=O)N(Cc2ccccc2)C1=O (stereo unspecified)
inactive: [1] 0.4% | [2] -0.7% | [3] 3.7%

O=C(O)C1[C@H]2C(=O)N(C3CCCC3)C[C@]23C=C[C@H]1O3 (stereo partly specified)
inactive: [1] 6.7% | [2] 1.3% | [3] 5.6%

Cc1nc2ccccc2c(=O)n1N
inactive: [1] 4.9% | [2] 0.7% | [3] -5.7%

CC(NC(=O)c1cccnc1)C(=O)O (stereo unspecified)
inactive: [1] -0.3% | [2] -0.4% | [3] -4.7%

O=C(c1ccco1)N1CCCN(Cc2nc(-c3ccc4c(c3)OCO4)no2)CC1
inactive: [1] 1% | [2] 0% | [3] 3.6%

COc1ccc(C)cc1S(=O)(=O)Nc1ccc(F)cc1
inactive: [1] 1.1% | [2] -0.3% | [3] 0.5%
